Source: PubChem
In the library only some 4% were active in any assay of this set; here they are far more common.
HIF-2a inh: inhibitors of HIF-2a; 786-0 RCC cells HIF-2a reporter, luciferase luminescence, overnight; 360,000 compounds, 0.72% hits; inhibition, % at 18.8 µM; AID 624352;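 active = inhibition of the luminescence signal of 40% or more relative to plate controls, in a single-dose primary screen at 18.75 µM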
LMP1 NFkB inh: inhibitors of Epstein-Barr LMP1-induced NF-kappaB reporter. AID 504558. inhibition, % at 12.5 µM. 350,000 compounds, 0.69% hits. LMP1-induced NF-kappaB luciferase reporter cells, luminescence; in the data active = inhibition above about 41%;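 also: 0% = neutral control wells and 100% = reference inhibitor control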
TRPM1 prom inh: reduces MITF-dependent TRPM1 promoter luciferase signal; AID 488899; SK-MEL-5 TRPM1 promoter luciferase, 24 h; inhibition, % at 12.5 µM; 330,000 compounds, 0.83% hits;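 active = mean inhibition across replicates of 60% or more, whatever share of single replicates reaches that level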
Peg3 prom inh-1: reduces Peg3 promoter-driven luciferase expression in HeLa | HeLa PEG-Prom luciferase reporter, luminescence, overnight | inhibition, % at 20 µM | 360,000 compounds, 1.7% hits | AID 588405;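 active = inhibition of at least 50% at 20 µM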
TWEAK-Fn14 inh: TWEAK-Fn14 signaling inhibition | AID 1159606 | 360,000 compounds, 2% hits | TWEAK-stimulated Fn14 reporter cells, luciferase luminescence, 8 h | inhibition, % at 10 µM; in the data active = inhibition above about 50%
TROY signal inh: TROY signaling inhibition; Q293 LMP1-TROYcd NF-kB luciferase reporter, 4 h; inhibition, % at 10 µM; 360,000 compounds, 0.98% hits; AID 1347056;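 active = compounds whose plate-normalised and pattern-corrected inhibition of the luciferase reporter signal at the single screening dose is 50% or more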
Peg3 prom inh-2: confirmation of Peg3 promoter inhibitors. shares compounds with Peg3 prom inh-1. HeLa PEG-Prom luciferase reporter, luminescence, overnight. inhibition, % at 20 µM. 1,300 compounds, 84% hits. AID 602417;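 active = at 20 µM dose, 40% or more inhibition averaged across four replicates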
Numbers without * were called inactive; · = not tested or not shown.

SMILES	HIF-2a inh	LMP1 NFkB inh	TRPM1 prom inh	Peg3 prom inh-1	TWEAK-Fn14 inh	TROY signal inh	Peg3 prom inh-2
O=C(CCNS(=O)(=O)c1cccc(C(F)(F)F)c1)NC1CC1	8	-3	4	-1	13	-10	·
CC(C)CC1C(=O)N(Cc2cn(Cc3ccco3)nn2)CCS(=O)(=O)N1Cc1ccc(-c2ccc(F)cc2)cc1 (stereo not drawn)	-28	-4	·	64*	31	23	62*
Cc1ccc(NCCN(C)C)c2c(=O)c3cc(O)ccc3sc12	24	45*	93*	106*	-116	-76	100*
N/C(=N\OC(=O)c1ccccc1)C(Cc1ccccc1)C(=O)NOC(=O)c1ccccc1 (stereo not drawn)	-40	-40	62*	99*	-8	-7	99*
COc1ccc(OC)c(-c2cc(C(=O)N3CCN(c4ncccn4)CC3)c3ccccc3n2)c1	11	2	21	55*	12	1	52*
Cc1cc(C)cc(NC(=O)Cn2c(=O)oc3cc(S(=O)(=O)N4CCC(C)CC4)ccc32)c1	11	-18	·	68*	-1	4	44*
CN(C(=O)COC(=O)/C=C/c1ccc(S(=O)(=O)N2CCc3ccccc32)cc1)C1CCS(=O)(=O)C1 (stereo not drawn)	13	4	1	2	-9	19	·
Cc1cc(-c2ccccc2)n(-c2ccccc2)n1	-258	-30	-44	-223	-10	-62	·
CC(C)c1ccc(-c2cc(C(=O)N3CCOCC3)c3cc(Br)ccc3n2)cc1	-89	-2	-2	-28	2	-10	·
Nc1c(C(=O)Nc2cccc(C(=O)O)c2)sc2nc3c(cc12)CCCC3	77*	57*	80*	69*	29	-49	55*
CCN1CCc2c(sc(NC(=O)c3ccc(S(=O)(=O)N4CCOCC4)cc3)c2C(=O)OC)C1	17	-26	2	76*	-62	-7	-20
CN(c1ccccc1)S(=O)(=O)c1cccc(NC(=O)c2cccc(C#N)c2)c1	11	3	16	45	42	46	·
Cc1ccc(C(=O)NCC(=O)NCC(c2cccs2)N(C)C)cc1C (stereo not drawn)	-58	0	-1	-48	-6	-7	·
O=[N+]([O-])c1ccc(CN2CCN(c3ccc([N+](=O)[O-])cc3)CC2)cc1	10	13	9	11	21	13	·
CCOC(=O)c1sc2nc(CSc3ccccc3)nc(N3CCCN(C)CC3)c2c1C	9	-15	14	65*	-6	-29	94*
CCCC(=O)OC/C(O)=C(\C#N)c1nc2ccccc2[nH]1	0	1	19	23	10	-1	·
CN1C[C@@H]2[C@@H]3C(=O)N(C)C(=O)[C@@H]3[C@](C)(C1=O)N2C(=O)c1ccc(Cl)cc1	4	0	-3	1	-17	16	·
CCCCCCCn1c(=N)n(CC(=O)c2ccco2)c2ccccc21	30	6	38	87*	-9	20	64*
Cc1ccc2[nH]c(=O)c(C3C(C#N)=C(N)Oc4c3ccc3cccnc43)cc2c1 (stereo not drawn)	10	22	17	50*	5	9	48*
COc1ccc(CCNC(=O)COC(=O)CSc2ccc(C(N)=O)cc2[N+](=O)[O-])cc1OC	-3	1	5	3	-24	-4	·
C/C(=N\N=C(N)N)c1ccc(Cl)c(Cl)c1	5	3	-27	105*	18	18	83*
COc1ccc(NS(=O)(=O)c2cccc(C(=O)N3CCC3)c2)cc1	8	0	7	11	-12	6	·
COc1ccc(CN(C)C(=O)c2cc(-c3ccccc3)nc3ccc(C)cc23)c(OC)c1OC	-5	5	-2	59*	14	1	60*
Cn1c(SCC(=O)N2c3ccccc3Sc3ccccc32)nc2ccccc21	28	-2	7	-65	1	0	·
COCc1ccc(CN2CCC(C(=O)Nc3cccc(-c4cccc(Cl)c4)c3)CC2)o1	34	15	18	103*	-15	19	99*
COc1cc(-c2cc(C(=O)Nc3cc(S(=O)(=O)N4CCOCC4)ccc3C)c3ccccc3n2)cc(OC)c1OC	13	8	-10	53*	6	-1	53*
